From PubChem
TDP1 inh – qHTS Assay for Inhibitors of Tyrosyl-DNA Phosphodiesterase (TDP1); Tyrosyl-DNA phosphodiesterase 1 (Homo sapiens), Q9NUW8; recombinant TDP1, AlphaScreen DNA substrate cleavage; Potency, µM (highest dose often 130 µM), hits mostly inhibitors; 0.28% of 350,000 active; note: nearly all actives have a fitted effect of over 40% in size
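Compounds were preincubated with Tdp1 (1 nM final) for 15 min at room temperature before substrate (15 nM final) started a 5 min reaction; beads (10 ug/ml final) were then added for 10 min before AlphaScreen detection.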
DT40 TDP1 CPT – qHTS for Inhibitors of human tyrosyl-DNA phosphodiesterase 1 (TDP1): qHTS in cells in presence of CPT; chicken DT40 Tdp1-/-;hTDP1 cells + 20 nM CPT, ATP luminescence, 48 h; 12% of 420,000 active; Potency, µM (titrated, usually from 46.2 µM), most hits filed as inhibitors; AID 686979, 2013; note: nearly all actives have a fitted effect of over 55% in size
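Chicken DT40 Tdp1-/- cells stably complemented with human TDP1 were seeded at 400 cells/well in medium containing 20 nM camptothecin, exposed to pin-transferred compounds, and grown at 37 °C for at least 48 hr. Viability was read as ATP luminescence.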
CtBP-E1A blk – qHTS Assay for Inhibitors of the CtBP/E1A Interaction; CtBP / adenovirus E1A interaction (AlphaScreen); AlphaScreen GST-E1A/His-CtBP binding, 1536-well; stronger effect = lower value; activity change, % (no concentration beside the values); 0.49% of 340,000 active; in the data active = activity change below about -65%; inconclusive = mostly about -30% to -63%
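Homogeneous bead-based format: GST-tagged E1A captured on glutathione donor beads, His-tagged CtBP on nickel acceptor beads; compounds precede bead addition by 2 h at 37 °C.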
Six1-Eya2 blk – qHTS Assay for Inhibitors of the Six1/Eya2 Interaction | Homeobox protein SIX1 (Homo sapiens) + Protein phosphatase EYA2 (Homo sapiens), … | AlphaScreen GST-Six1/His-Eya2 binding, biochemical; stronger effect = lower value | activity change, % (test concentration not listed) | 0.56% of 360,000 active | AID 651725, 2012; in the data active = activity change below about -65%; inconclusive = mostly about -30% to -63%
Target sequence (O00167 whole entry, looked up): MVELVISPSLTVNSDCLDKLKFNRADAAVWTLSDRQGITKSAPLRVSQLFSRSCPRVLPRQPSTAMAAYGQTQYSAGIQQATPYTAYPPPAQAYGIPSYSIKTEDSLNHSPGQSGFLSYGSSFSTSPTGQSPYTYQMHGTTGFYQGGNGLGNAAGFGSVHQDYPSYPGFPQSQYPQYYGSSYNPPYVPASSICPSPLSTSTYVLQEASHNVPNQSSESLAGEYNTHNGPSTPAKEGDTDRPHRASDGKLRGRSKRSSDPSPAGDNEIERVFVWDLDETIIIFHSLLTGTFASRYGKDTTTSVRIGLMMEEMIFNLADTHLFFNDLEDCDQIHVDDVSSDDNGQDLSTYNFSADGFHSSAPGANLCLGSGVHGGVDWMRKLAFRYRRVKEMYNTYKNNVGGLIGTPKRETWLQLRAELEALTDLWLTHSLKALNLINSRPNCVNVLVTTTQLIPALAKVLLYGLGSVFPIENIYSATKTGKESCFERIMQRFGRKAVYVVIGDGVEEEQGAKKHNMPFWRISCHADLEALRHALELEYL
Target sequence (Q15475 whole entry, looked up): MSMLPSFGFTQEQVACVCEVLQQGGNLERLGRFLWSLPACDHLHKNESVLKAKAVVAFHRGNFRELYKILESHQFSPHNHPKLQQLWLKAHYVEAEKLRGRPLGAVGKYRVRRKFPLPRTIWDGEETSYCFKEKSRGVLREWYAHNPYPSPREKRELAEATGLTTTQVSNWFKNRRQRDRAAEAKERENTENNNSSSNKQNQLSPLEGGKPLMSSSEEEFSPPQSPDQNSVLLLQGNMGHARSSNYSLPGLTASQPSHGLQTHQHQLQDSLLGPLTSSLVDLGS
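Homogeneous AlphaScreen proximity assay pairing GST-Six1 with His-tagged Eya2 (added as 5X mix: 250 nM and 500 nM) in 50 mM Tris pH 8.0, 300 mM NaCl, 1 mM TCEP. Glutathione donor and nickel acceptor beads; 1 h, 37 °C, dark.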
IL-1B inflam inh – qHTS for Inhibitors of Inflammasome Signaling: IL-1-beta AlphaLISA Primary Screen; THP-1 LPS/ATP IL-1B secretion, AlphaLISA, 16 h; stronger effect = lower value; activity change, % at 57.5 µM; 4.7% of 360,000 active; AID 743279, 2014; in the data active = activity change below about -50%; inconclusive = mostly about -30% to -49%
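THP-1 cells pretreated 1 hr with compounds (up to 57.5 uM final), then stimulated with LPS (250 ng/mL final) plus ATP (1.25 mM final); secreted IL-1B measured by AlphaLISA after 16 hr, decreased signal indicating inhibition.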
TDP1 cell noCPT – qHTS for Inhibitors of human tyrosyl-DNA phosphodiesterase 1 (TDP1): qHTS in cells in absence of CPT; DT40 Tdp1-/- hTDP1 cells, no CPT, ATP luminescence, 48 h; 15% of 420,000 active; AID 686978, 2013; Potency, µM (doses to about 46.2 µM), usual class: inhibitors; note: nearly all actives have a fitted effect of over 55% in size
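Chicken DT40 Tdp1-/- cells stably complemented with human TDP1 were seeded at 400 cells/well with DMSO in place of 20 nM camptothecin. After compound pinning, cells grew at least 48 hr at 37 °C; viability read by CellTiter-Glo luminescence.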
A number is an active result; i = inactive; ? = inconclusive; nt = no result shown; ! = a repeat was not active; [ ] = remark or other dose. Sampled rows, rich in hits. Any-hit rate of the full collection: about 18%. Unless noted, calls come from the whole dose curve; as a rule, active = well fitted curve in the direction sought with a large enough effect; inconclusive = small, poorly fitted or top-dose-only effect, or another doubt; inactive = no such curve, though single readings can be large; an effect the other way counts as inactive or inconclusive.

SMILES	TDP1 inh	DT40 TDP1 CPT	CtBP-E1A blk	Six1-Eya2 blk	IL-1B inflam inh	TDP1 cell noCPT
Cc1ccccc1-c1ccc(CN2C(C(C)C)C(=O)N(Cc3cn(CCC4OCCO4)nn3)CCS2(=O)=O)cc1 (stereo not given)	nt	?	i	i	-57	18µM
Cc1cc(O)c(C(=O)/C=C/c2ccccc2O)c(=O)o1	nt	23.1µM	nt	i	?	29.1µM
C[C@H](c1ccccc1)N1C[C@@H](COCc2ccccc2)Oc2cc(N3CC[C@@H](N(C)C)C3)ccc2S1(=O)=O	nt	18µM	i	?	i	?
CN1/C(=C\C(=O)COC(=O)CNC(=O)c2ccc3ccccc3c2)C(C)(C)c2ccccc21	i	18µM	i	i	i	10µM
COc1ccc(C2=NS(=O)(=O)N(C)C(C(=O)N3CCOCC3)=C2)cc1OC	nt	i	i	i	i	i
COC(=O)c1cc(S(=O)(=O)Nc2cc(OC)cc(OC)c2)c[nH]1	i	?	i	i	i	i
CCN1C(=O)C(CC(=O)Nc2ccc(OC)cc2)N(CCCN2CCN(c3ccc(OC)cc3)CC2)C1=S (stereo not given)	i	20.6µM	?	i	i	16.4µM
Cc1ccc(NC(=O)c2oc3ccccc3c2C)nc1	i	?	i	i	i	i
C/C(=N\Nc1ccc(F)cc1F)c1ccc(F)cc1	i	nt	nt	nt	nt	nt
COc1ccc(C(O)c2nc(-c3cccc(F)c3)cs2)cc1 (stereo not given)	nt	16µM	i	i	-93	?
COc1ccc(/C=C/C(=O)NCC(=O)N/N=C/c2ccc(OC)cc2)cc1	i	i	i	i	i	i
O=C(CSc1nnc(CCc2ccccc2)n1-c1ccc(Cl)cc1)NCc1ccccc1	i	16.4µM	i	i	i	16.4µM
COc1cc(C(=C(CC(=O)O)C(=O)O)c2ccc3c(c2)OCO3)cc(OC)c1OC	nt	i	i	i	i	i
CCn1c(C)nnc1SCC(=O)NC1CCCCCC1	i	i	i	i	i	i
Cc1cc(NC(=O)Nc2csc3c2CCCC3)ccc1Br	i	8.2µM	nt	nt	nt	9.2µM
O=C(NCCCN1CCCC1)c1ccc2c(c1)N(Cc1cccc(Cl)c1)C(=O)c1ccccc1S2(=O)=O	nt	?	i	i	i	?
CC(=O)Nc1ccc(NC(=O)C(C)OC(=O)c2cc(S(=O)(=O)N(C)C)ccc2N2CCCC2)cc1 (stereo not given)	i	?	i	i	i	?
Fc1ccc(NC(=S)NC2CCCCC2)c(F)c1F	i	21µM	i	i	i	21µM
CCCc1ccc2oc(C(=O)NCCN3CCCC(O)C3)c(C)c2c1 (stereo not given)	i	?	i	i	-66.3	?
CCOC(=O)/C=C1/SCC(=O)N1CC(=O)NC12CC3CC(CC(C3)C1)C2	nt	?	i	i	i	21µM
CN(C)c1ccc(CNC(=O)C2(C)Cc3c(-c4ccc(N(C)C)cc4)ccnc3O2)cc1 (stereo not given)	nt	?	?	?	i	18.4µM
C[C@@H]1C=C[C@](Cc2ccccc2)(C(=O)NCC2CC2)N1C(=O)c1ccccc1	i	18µM	i	i	i	9.2µM
CC(C)(C)c1ccc(C(=O)NCc2cccnc2)cc1	i	i	i	i	i	?
CC1(C(=O)NS(=O)(=O)c2cccc(OC(F)F)c2)CCN1C(=O)CC1CCCC1 (stereo not given)	nt	i	i	i	i	i
COC(=O)c1cc(Cl)ccc1NCC(N)c1ccccc1 (stereo not given)	nt	18µM	i	i	?	?
O=c1c2ccccc2nc2sc3ccccc3n12	i	?	i	i	i	13µM
CCCCCCOc1ccc(C(=O)O)cc1C#N	i	i	i	i	i	i
